# Hits are enriched below; roughly 17% of the tested compounds scored in any of these assays.
# TDP1 cell CPT: DT40-hTDP1 cell growth loss with CPT | 420,000 compounds, 12% hits | AID 686979 | chicken DT40 Tdp1-/-;hTDP1 cells + 20 nM CPT, ATP luminescence, 48 h | Potency, µM (doses to about 46.2 µM), inactives show at the highest dose activity change, negative = growth inhibition, most hits filed as inhibitors; note: % is set by controls: 0 for no effect and ±100 for the full control effect; nearly all actives have a fitted effect of over 55% in size
#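 Cell growth measured by CellTiter-Glo luminescence after a minimum 48 h, 37 C compound exposure with 20 nM CPT in Tdp1-knockout DT40 cells stably expressing hTDP1, seeded 400/well; qHTS titration format.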
# TDP1 inh: TDP1 (human) enzyme inhibition | recombinant TDP1, AlphaScreen DNA substrate cleavage | Potency, µM (series often up to 130 µM), for inactives: at the highest dose activity change, negative = inhibition, usual class: inhibitors | 350,000 compounds, 0.28% hits | AID 485290; note: % is set by controls: 0 for no effect and ±100 for the full control effect; nearly all actives have a fitted effect of over 40% in size
#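 Here, a 5' biotin and 3' phosphotyrosine-FITC DNA oligonucleotide reports Tdp1 activity: intact substrate bridges AlphaScreen beads, while cleavage leaves a 3' phosphate and drops signal. All incubations at room temperature.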
# DT40 TDP1 no CPT: qHTS for Inhibitors of human tyrosyl-DNA phosphodiesterase 1 (TDP1): qHTS in cells in absence of CPT. DT40 Tdp1-/- hTDP1 cells, no CPT, ATP luminescence, 48 h. AID 686978, 2013. Potency, µM (series often up to 46.2 µM), for the others: at the highest dose activity change, negative = growth inhibition, usual class: inhibitors. 420,000 compounds, 15% hits; note: % is set by controls: 0 for no effect and ±100 for the full control effect; nearly all actives have a fitted effect of over 55% in size
#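 No-CPT arm: Tdp1-/-;hTDP1 DT40 cells (400/well) plus compounds, incubated ≥48 hr at 37 °C. Readout CellTiter-Glo luminescence.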
# ClpP mod: qHTS Assay for Activators of ClpP. AID 651965, 2013. Potency, µM (doses to about 57.5 µM), for the others: at the highest dose activity change, negative = active. 340,000 compounds, 1.9% hits. ATP-dependent Clp protease proteolytic subunit (Bacillus subtilis (strain 168)), P80244. purified B. subtilis ClpP, FRET peptide cleavage, 20 min; active = well fitted falling curve with a large enough effect; inconclusive = small, poorly fitted or top-dose-only effect; inactive = no such curve, though single readings can be large or run the other way; note: the source files actives as falling curves though it sought activators and does not explain the sign; nearly all actives have a fitted effect of over 65% in size
#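 ClpP 10 microg/mL final, pH 8 Tris/KCl buffer with BSA, glycerol, Tween-20; compound pinned in; FRET-FV substrate; RT 20 min; Ex320/Em430; ΔFRET vs ADEP 5.8 microM, DMSO, no enzyme.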
# An asterisk follows results filed as active; ? = inconclusive; nt = not tested or not shown; [ ] = another dose, or the depositor's remark. Unless noted, calls come from the whole dose curve; as a rule, active = well fitted curve in the direction sought with a large enough effect; inconclusive = small, poorly fitted or top-dose-only effect, or another doubt; inactive = no such curve, though single readings can be large; an effect the other way counts as inactive or inconclusive. Potency is the fitted concentration of half-maximal effect.
SMILES,TDP1 cell CPT,TDP1 inh,DT40 TDP1 no CPT,ClpP mod
CC(C)/C(=N\NS(=O)(=O)c1ccc(Br)cc1)c1cccs1,?,0%,?,nt
CCOc1cc(CNCCCN2CCOCC2)cc(Br)c1OCc1ccccc1Cl,3.7µM*,6%,4.6µM*,0%
CC(C)(C)NC(=O)C(c1ccco1)N(C(=O)Cn1nnc(-c2ccc(F)cc2)n1)c1ccccc1F (centres undefined),29µM*,3%,16µM*,1%
CCCCOc1ccc(C(O)(CCC)CCN2CCOCC2)cc1 (centres undefined),21µM*,3%,16µM*,-1%
CCCCOc1cccc2c(=O)n(CC(=O)Nc3ccc4c(c3)OCCO4)ccc12,-4%,nt,-27%,1%
C/C=C/c1cnc2c(c1)C(=O)N([C@H](C)CO)C[C@H](C)[C@@H](CN(C)C(=O)CN1CCOCC1)O2,-1%,nt,-26%,1%
Cc1cc2cc(CCNC(=O)c3ccc(S(=O)(=O)N4CCOCC4)cc3)c(=O)[nH]c2cc1C,16µM*,5%,18µM*,-13%
COc1cc2c(C(=O)N(C)c3cccc(C(F)(F)F)c3)cn(CC(C)C)c(=O)c2cc1OC,13µM*,6%,18µM*,-2%
Cc1cc(C)n(Cc2ccc(NC(=O)c3ccc(COc4ccccc4Br)cc3)cc2)n1,21µM*,2%,29µM*,-10%
Cn1c(=O)c2cc(C(=O)NCCCN3CCN(c4ccc(F)cc4)CC3)sc2c2ccccc21,?,2%,2.9µM*,?
Cc1noc(C)c1-c1cncnc1N1CCN(C)CC1,10%,nt,6%,nt
Cc1ccc(-n2c(=O)c3c4c(sc3n(Cc3ccccc3C)c2=O)CCC4)cc1C,-18%,9%,-11%,1%
CC1=C(C#N)C(c2cccnc2)C2=C(CC(c3ccc(Cl)cc3)CC2=O)N1 (centres undefined),-21%,6%,-9%,28µM*
CCSc1ncc(Cl)c(C(=O)N2CCN(c3ccc(OC)cc3)CC2)n1,?,5%,?,-1%
COC(=O)c1c(NC(=O)CSc2ccccc2N)sc(C)c1C,?,8%,?,nt
COc1ccccc1NCC(=O)N/N=C/c1c(O)ccc2ccccc12,5.8µM*,nt,2.9µM*,15%
Cc1ccc(NC(=O)CN(C)S(=O)(=O)c2cccc3nsnc23)cc1C,-27%,10%,-27%,3%
COc1ccc(N(CC(=O)NC2CC2)S(=O)(=O)c2ccccc2)cc1,7%,nt,-4%,0%
OC[C@H]1O[C@@H](O[C@H]2[C@H](O)[C@@H](O)[C@H](O)O[C@@H]2CO)[C@H](O)[C@@H](O)[C@@H]1O,18%,nt,-13%,nt
COc1ccc(Nc2nc(-c3sc(C)nc3C)cs2)cc1,1.2µM*,nt,1.2µM*,-5%
CCOC(=O)c1nc(NCc2ccc(Cl)cc2)c2c(C)noc2n1,?,5%,?,-10%
CCSc1nnc(NC(=O)c2ccccc2C)s1,?,0%,?,nt
Cc1[nH]c2ccc(C(=O)Nc3ccncc3)cc2c1C,13µM*,nt,12µM*,-5%
COc1ccc(/C=C/c2nccc3c2[nH]c2ccccc23)cc1,?,3%,11µM*,5%
Cc1cc(C)c(NC(=O)CN2C(=O)CCn3nc(-c4cccn4C)cc32)c(C)c1,4%,9%,11%,-1%
SMILES,TDP1 cell CPT,TDP1 inh,DT40 TDP1 no CPT,ClpP mod
CN(CC(=O)Nc1ccc(F)cc1)C(=O)CCc1nc2sc3c(c2c(=O)[nH]1)CCCC3,-2%,nt,?,-1%
CC[C@@H](CC1CCCCC1)C(=O)N(Cc1ccccc1)c1ccccc1,4.6µM*,-20%,4.1µM*,2%
Cc1ccc(N(C)S(=O)(=O)c2ccc(-c3cc(C)no3)s2)cc1,6.5µM*,-3%,-83%,2%
COc1ccccc1C(=O)Nc1cccc(C(=O)OCc2cc(=O)n3cc(C)sc3n2)c1,-8%,4%,-20%,-4%
CC(=O)N(CC(=O)Nc1sc(C)c(C)c1C(N)=O)Cc1ccccc1,?,1%,?,nt
CC(C)NC(=O)CC(=O)NN=C1CCCCC1,27%,6%,-1%,nt
O=C(c1cccc(S(=O)(=O)N2CCCCC2)c1)N(CCc1ccccc1)Cc1ccccc1,18µM*,-10%[0.505 µM],?,1%
CCOC(=O)c1cc(S(=O)(=O)N2CCN(c3ccc(C)cc3C)CC2)[nH]n1,9.2µM*,4%,21µM*,-1%
COc1ccccc1/C=C/C(=O)Nc1ccc(S(=O)(=O)Nc2cc(C)on2)cc1,0%,3%,-3%,-10%
Cc1ccc(SCC(c2ccccc2)N2CCN(CCc3ccccc3)CCC2=O)cc1 (centres undefined),nt,15%,nt,nt
COc1c(C=O)c2c(c(OC)c1OC)-c1ccc(OC)c(=O)cc1C(NC(C)=O)CC2 (centres undefined),0.0082µM*,nt,0.015µM*,-3%
O=C1CCCN1CCCNc1ncnc2c1[nH]c1ccc(Cl)cc12,?,1%,?,25µM*
O=C(Cc1ccccc1)c1ccc(O)cc1O,-11%,nt,-25%,1%
S=C(NC1CCCCC1)N1CCc2ccccc2C1,?,1%,?,2%
COc1ccc(N2CCN(C(CNC(=O)C(=O)NCc3ccc(C)cc3)c3cccnc3)CC2)cc1 (centres undefined),8.2µM*,1%,7.3µM*,0%
Cc1ccc(-c2nn(-c3cccc(F)c3)cc2CNCc2cccnc2)o1,?,3%,?,4%
O=C(NC1(C(F)(F)F)N=C(c2ccccc2)NC1=O)c1ccccc1 (centres undefined),-1%,0%,-19%,-2%
COc1ccc2cc(C(=O)C3CCCN(C(=O)c4ccnn4C)C3)ccc2c1 (centres undefined),26µM*,-6%,15µM*,4%
Cc1cccc(CNC(=O)c2sc3ncnc(N(C)C4CCCCC4)c3c2C)c1,18µM*,8%,21µM*,?
CN(CCO)c1nc(-c2cccs2)nc2ccccc12,18µM*,?,?,7%
